# Screening results from PubChem.
# Most compounds without a hit are left out; they make up all but 3.5% or so of the library.
# Pf apPOL inh = Pf-apPOL inhibitors, biochemical, fluorescence. 210,000 compounds, 0.25% hits. AID 1794808, 2022. Plasmodium falciparum apicoplast DNA polymerase (apPOL). inhibition, % at 10 µM. Recombinant Pf-apPOL, molecular beacon fluorescence, 1.5 h
# mHTT CaM bind = mutant huntingtin-calmodulin interaction inhibitors – biochemical, AlphaScreen, primary screen; AlphaScreen His-mHTT/GST-CaM binding, luminescence; P42858; AID 1671202, 2021; 190,000 compounds, 3.6% hits; inhibition, % at 15 µM;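 further: 0% = both proteins with DMSO and 100% = one protein alone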
# Starred values were filed as active, the others as inactive; i = inactive; · = no result given. No stated cut-off is given here; in the data, active means inhibition above about 50%; inactive means the rest.
SMILES,Pf apPOL inh,mHTT CaM bind
COCCNC(=O)C1c2ccccc2CC(=O)N1Cc1ccccc1 (stereo unspecified),-0.2,1.8
CCCNc1cc(N2CCC(CCC(=O)NCC3CC3)CC2)ncn1,-1.3,0.4
CC1C(=O)N(Cc2cn(Cc3ccco3)nn2)CCS(=O)(=O)N1Cc1ccc(-c2ccc(F)nc2)cc1 (stereo unspecified),1.0,24.6
Cc1cc(C)c(S(=O)(=O)N=C2C=CC(=O)c3ccccc32)c(C)c1,-0.2,66.0*
CC(C)(C)[C@H]1CCC(=O)N([C@H](CSc2ccccc2)Cc2ccccc2)CC1,-5.8,5.8
CCOc1ccc(OCCNC(=O)c2cccs2)cc1,-8.7,-18.0
CN(CC(=O)N1CCN(Cc2ccccc2)CC1)S(=O)(=O)c1ccc(Cl)cc1,96.6*,7.4
CN1CCN(C(=O)CC(c2ccccc2)c2ccccc2)CC1,-5.0,4.1
CCN(CC)S(=O)(=O)c1ccc(OC)c(NS(=O)(=O)c2ccc([N+](=O)[O-])cc2)c1,-0.8,-4.4
COc1ccccc1OCCOc1ccc([N+](=O)[O-])cc1/C=C1/C(=O)N(c2ccccc2)N=C1C,10.8,4.0
Cc1ccc(S(=O)(=O)N2CCCC(C)(C(=O)NCc3ccc(F)cc3)C2)c(C)c1 (stereo unspecified),-13.4,29.0
CCCC1CCC2(CCCN2CCOC(=O)Nc2ccc(Br)cc2)CC1 (stereo unspecified),-9.7,95.9*
Cc1cc(S(=O)(=O)N2CCN(S(=O)(=O)c3ccc(Cl)c(C)c3)CC2)ccc1Cl,-4.2,-2.0
Cc1occc1C(=O)Nc1ccc(I)cc1C(=O)O,10.5,59.8*
COc1ccc2oc(=Nc3ccc(F)cc3F)c(C(=O)NC(C)=O)cc2c1,-3.7,2.0
O=S(=O)(NC1CCCCC1Sc1ncccn1)c1ccc(Cl)cc1 (stereo unspecified),-0.7,-2.0
O=C(Cc1ccccc1)NC(c1ccccc1)c1ccc2cccnc2c1O (stereo unspecified),i,100.0*
COCCN=C1Nc2ccccc2NC12CCCN(C(=O)c1ccccc1Cl)C2 (stereo unspecified),-0.7,13.2
Cc1ccc2cccc(SCc3nc(N)nc(Nc4ccccc4)n3)c2n1,-11.9,61.4*
Cc1cccc(CN2CCc3nc(N4CCN(c5ncccn5)CC4)ncc3C2)c1,0.8,100.1*
Cc1ccccc1S(=O)(=O)N1CCC(CN2CCCC(C)C2)CC1 (stereo unspecified),3.1,5.0
CC[N+]1(CC(O)COc2ccc(C34CC5CC(CC(C5)C3)C4)cc2)CCCC1 (stereo unspecified),-3.3,28.1
N=C1N=NC(c2ccccc2)=CS/C1=C\c1ccc(F)cc1,1.6,59.2*
O=C(NCCc1cccc(Cl)c1)c1cccc(F)c1,0.2,-13.7
Oc1ccccc1-c1cc(-c2ccccc2F)[nH]n1,6.5,·
SMILES,Pf apPOL inh,mHTT CaM bind
COc1cc(NC(=O)C2CCCN(c3nnc4ccc(Cl)cn34)C2)cc(OC)c1OC (stereo unspecified),-3.7,1.9
O=C(O)c1ccc2c(c1)C(=O)N(CCC1=CCCCC1)C2=O,2.4,3.0
O=C(OC1OC2COC(=O)c3cc(O)c(O)c(O)c3-c3c(cc(O)c(O)c3O)C(=O)OC(C2O)C1O)c1cc(O)c(O)c(O)c1 (stereo unspecified),99.0*,·
COc1cccc(Cl)c1-c1nc(N)nc(N)n1,-1.0,·
CCN1CCc2c(sc(NC(=O)c3ccnn3C)c2C(N)=O)C1,0.0,-7.1
COc1cc(/C=C(\C#N)c2nc3ccccc3[nH]2)cc(OC)c1OC,-2.6,8.0
COc1ccc(CSc2nnnn2-c2ccc(C(N)=O)cc2)cc1,-9.3,-1.3
COc1ccc(N=C2C(=O)N3c4c(cc(C)cc42)C(C)=CC3(C)C)cc1,2.1,72.0*
COc1ccc(C2=NN(C(=O)CCCC(=O)O)C(c3ccccc3OC)C2)cc1OC (stereo unspecified),-11.7,7.1
O=C(c1nc2ccccn2c1-c1ccsc1)N1CCCCCC1,-1.4,0.5
Cc1cc(C)c(S(=O)(=O)NCCC2CCN(C(=O)c3ccc(F)cc3)CC2)cc1C,0.8,55.5*
Cc1ccc(C(Nc2cccc(C)n2)c2ccc3cccnc3c2O)cc1 (stereo unspecified),2.2,98.0*
Cc1cc2[nH]c(C(=O)Nc3c(F)cccc3F)c(CN3CCOCC3)c2s1,25.8,54.2*
CCC(=O)NC(c1ccccc1Cl)c1ccc2cccnc2c1O (stereo unspecified),0.1,100.1*
Cc1nc2ccccc2n1CC(O)COc1ccc(C(=O)c2ccccc2)cc1 (stereo unspecified),-13.6,7.6
Cc1cccc(-n2ccnc2SCC(=O)Nc2ccc(F)cc2F)c1C,10.0,25.0
COc1ccc(/C=C2/SC(c3ccccc3)=NC2=O)cc1,-4.5,44.0
CCC1=NN(C(=O)c2cccc([N+](=O)[O-])c2)C(O)(c2ccc(Cl)cc2)C1 (stereo unspecified),-1.8,77.0*
CN(C)N1C(=O)c2ccccc2C1=O,-5.7,-14.7
CCOc1cccc2c1OC(c1cccc(OC)c1)N1N=C(c3ccco3)CC21 (stereo unspecified),-19.7,28.0
